# TDP1 cell noCPT: qHTS for Inhibitors of human tyrosyl-DNA phosphodiesterase 1 (TDP1): qHTS in cells in absence of CPT; DT40 Tdp1-/- hTDP1 cells, no CPT, ATP luminescence, 48 h; Potency, µM (highest dose often 46.2 µM), hits mostly inhibitors; hit rate 15% among 420,000; note: nearly all actives have a fitted effect of over 55% in size
#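 Growth of hTDP1-complemented DT40 Tdp1-knockout cells is measured by ATP luminescence after at least 48 hr compound exposure at 37 °C, with DMSO substituting for the 20 nM CPT used in the parallel screen.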
# ELG1 repair inh: ELG1-dependent DNA repair inhibition; HEK293T ELG1-luciferase reporter, luminescence, 16 h; DNA damage induced by 5-fluorouridine; AID 504467; Potency, µM (highest dose often 46.1 µM), usual class: inhibitors; hit rate 2.3% among 330,000; note: nearly all actives have a fitted effect of over 55% in size
#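 Luminescence from the luciferase reporter, measured 30 min after ONE-Glo reagent at room temperature, was the read-out. Beforehand, 2,000 cells per well were exposed for 16 hr at 37 °C to 5-fluorouridine together with compound or vehicle.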
# IL1B secr inh: blocks inflammasome-driven IL-1 beta release; activity change, % at 57.5 µM; hit rate 4.7% among 360,000; THP-1 LPS/ATP IL-1B secretion, AlphaLISA, 16 h; stronger effect = lower value; in the data active = activity change below about -50%; inconclusive = mostly about -30% to -49%
#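 THP-1 cells pretreated 1 hr with compounds (up to 57.5 uM final), then stimulated with LPS (250 ng/mL final) plus ATP (1.25 mM final); secreted IL-1B measured by AlphaLISA after 16 hr, decreased signal indicating inhibition.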
# DT40 TDP1 CPT: DT40-hTDP1 cell growth loss with CPT. Potency, µM (top dose mostly 46.2 µM), most hits filed as inhibitors. hit rate 12% among 420,000. chicken DT40 Tdp1-/-;hTDP1 cells + 20 nM CPT, ATP luminescence, 48 h; note: nearly all actives have a fitted effect of over 55% in size
#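 Chicken DT40 Tdp1-/- cells stably complemented with human TDP1 were seeded at 400 cells/well in medium containing 20 nM camptothecin, exposed to pin-transferred compounds, and grown at 37 °C for at least 48 hr. Viability was read as ATP luminescence.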
# HT1080 IDH1KD tx: kills HT-1080 cells with IDH1 knockdown; Potency, µM (titrated, usually from 46.1 µM), actives largely listed as cytotoxic; HT-1080 IDH1 knockdown viability, ATP luminescence, 48 h; hit rate 2% among 360,000
#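 After a 2 h attachment period, IDH1KD HT-1080 cells took pin-transferred compound for 48 h at 37 °C; ATP-based luminescence after 10 min room-temperature reagent incubation reported viability.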
# HT1080-NT tox: kills 2HG-producing HT-1080-NT fibrosarcoma cells. HT-1080-NT fibrosarcoma viability, CellTiter-Glo ATP luminescence, 48 h. Potency, µM (titrated, usually from 46.1 µM), usual class: cytotoxic. hit rate 1.6% among 360,000. AID 686970;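 note: NT is the 2HG producing partner of a matched IDH1 knockdown line; nearly all actives have a fitted effect of over 55% in size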
#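 Read-out is CellTiter-Glo luminescence after 10 minutes at room temperature, following 48 hours' compound treatment of HT-1080-NT cells (750 cells/well, RPMI, 5% FBS, 37 degrees C).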
# Hits are given with their value; i = inactive; ? = inconclusive; nt = not tested or not shown; [ ] = another dose, or the depositor's remark. Only some compounds are listed: those with a hit (about 19% of all), similar ones and a draw of the others. Unless noted, calls come from the whole dose curve; as a rule, active = well fitted curve in the direction sought with a large enough effect; inconclusive = small, poorly fitted or top-dose-only effect, or another doubt; inactive = no such curve, though single readings can be large; an effect the other way counts as inactive or inconclusive.
SMILES,TDP1 cell noCPT,ELG1 repair inh,IL1B secr inh,DT40 TDP1 CPT,HT1080 IDH1KD tx,HT1080-NT tox
CNC(=S)Nc1cc(S(=O)(=O)Nc2cc(Cl)ccc2Cl)ccc1N1CCCC1,?,i,i,i,i,i
Cc1ccc(C)c(NCCCCC(=O)O)c1,i,nt,i,i,i,i
CCc1nn(CCCC(=O)NCc2ccc(OC(C)C)cc2)c(=O)c2cc3occc3n12,12µM,i,i,?,10µM,12µM
Cc1ccc(NC(=O)C(C)Sc2nc(=O)cc(N)n2-c2cccc(C)c2)cc1 (stereo not drawn),i,nt,nt,i,nt,nt
COc1cccc(CNC(=O)CCC2CCCN(C(=O)c3cccnc3SC)C2)c1 (stereo not drawn),?,i,i,?,i,i
C[C@@H]1CN([C@@H](C)CO)C(=O)c2cc(NC(=O)C3CC3)ccc2O[C@@H]1CN(C)Cc1ccc(Cl)c(Cl)c1,23µM,?,?,21µM,?,i
O=c1[nH]c2ccccc2cc1-c1nnn(-c2ccc(Cl)c(Cl)c2)n1,?,nt,i,7.3µM,i,i
COc1cc(C(=O)Nc2ccc3oc(-c4ccc(C)c(Br)c4)nc3c2)cc(OC)c1OC,8.2µM,nt,nt,21µM,nt,nt
Cc1cc(Cl)c2oc(C(=O)N3CCN(c4ccncc4)CC3)c(C)c2c1,13µM,nt,-88.2,20.6µM,11.6µM,11.6µM
COc1cc(/C=C/C(=O)N2CCN(C(=O)/C=C/c3cc(OC)c(OC)c(OC)c3)CC2)cc(OC)c1OC,i,i,i,i,i,i
COCCCNC(=O)Cn1c(=O)n(Cc2ccc(F)cc2)c(=O)c2sccc21,i,i,i,i,i,i
COc1ccc(OC)c(/C=C/C(=O)N2C(=O)c3cccc(N)c3C2=O)c1,5.2µM,?,-121,4.6µM,16µM,?
CC1=C(C(=O)OC(C)C)C(c2ccccc2Cl)CC(=O)N1 (stereo not drawn),11.6µM,i,i,20.6µM,i,i
CC(=O)C1=CCC(c2ccc(C(C)C)cc2)N(S(=O)(=O)c2ccc(C)cc2)C1 (stereo not drawn),?,nt,?,i,?,?
CCOC(=O)C1CCCN(S(=O)(=O)c2cc(OCC(N)=O)c(C)cc2Cl)C1 (stereo not drawn),i,i,-92.4,i,i,i
CCOC(=O)C1=C(C)N=c2s/c(=C\c3ccc(OCC(=O)O)c(OC)c3)c(=O)n2C1c1ccc(OC)cc1 (stereo not drawn),i,i,i,i,i,i
O=C(C[n+]1cccc2ccccc21)c1ccc(Cl)cc1,i,i,i,i,i,i
CC(C)(C)OC(=O)C[C@@H]1C/C=C\C[C@H](CC(=O)NCCO)C(=O)N2CCC[C@H]2COC1=O,i,?,i,i,i,i
Cc1ccc(-c2nc3ccccc3[nH]2)cc1NC(=O)c1ccc2c(c1)OCO2,?,?,i,?,i,i
COc1ccc(-c2cn(-c3ccccc3)c(=S)[nH]2)cc1OC,i,?,i,i,i,i
CC1CCCCC1NC(=O)c1cccc(S(=O)(=O)N2CCN(Cc3ccccc3)CC2)c1 (stereo not drawn),21µM,i,i,16µM,i,i
COc1ccc(OCc2ccc(-c3nc(C#N)c(NCc4ccc(F)cc4)o3)o2)cc1,23.1µM,nt,nt,?,nt,nt
COc1ccccc1NC(=O)CC(=O)Nc1ccccc1OC,i,i,i,i,i,i
CCN1CCN(c2ccc(S(=O)(=O)N3CCOCC3)cc2NC(=O)CC(NC(C)=O)c2ccccc2)CC1 (stereo not drawn),i,nt,i,i,i,i
Cc1ccccc1N1CCN(c2ccc(NC(=O)C3CCCCC3C(=O)O)cc2)CC1 (stereo not drawn),9.2µM,?,i,?,i,i
SMILES,TDP1 cell noCPT,ELG1 repair inh,IL1B secr inh,DT40 TDP1 CPT,HT1080 IDH1KD tx,HT1080-NT tox
CCCc1nn2c(=O)cc(COC(=O)c3cccc(NC(=O)COc4ccccc4C)c3)nc2s1,18.4µM,nt,nt,?,nt,nt
O=C(Nc1ccc(Cl)cc1)N[C@H]1CC[C@H](CCn2cc(-c3ccccc3F)nn2)O[C@@H]1CO,9.2µM,nt,i,8.2µM,i,i
CCOc1ccc(CCNC(=O)CN2CCN(Cc3ccc(Cl)cc3)C2=O)cc1OCC,?,nt,nt,i,nt,nt
O=[N+]([O-])c1cc(Cl)ccc1N1CCN(c2ccccc2O)CC1,?,i,-95.6,i,i,i
O=C(Nc1ccccc1Cl)c1ccc([N+](=O)[O-])o1,29µM,?,-97,?,21µM,?
COc1cccc(NC(=O)C(CCSC)NC(=O)C2CCC(C)CC2)c1 (stereo not drawn),i,nt,nt,i,nt,nt
CCOC(=O)c1cc(NC(=O)NC2CCCCC2)c(C)nc1C,i,i,i,i,i,i
Cc1ccc2nc(Nc3nc(-c4ccccc4)cc(=O)[nH]3)nc(C)c2c1,8.2µM,i,?,13µM,i,i
Clc1ccc(-c2nc3ccc(Br)cn3c2Cc2ccsc2)cc1,16µM,nt,i,16µM,?,i
COc1ccccc1NC(=O)Cn1nc(-c2ccncc2)nc1SCC(=O)NC1CCCC1,15µM,i,i,13µM,i,i
Cc1[nH]c2ccccc2c1/C=N/Nc1cccc(C(=O)O)c1,i,?,i,i,i,i
CCNC(=O)C1CCCN(Cc2cc(-c3ccccc3)on2)CC1 (stereo not drawn),?,nt,i,i,i,i
CC1CCN(S(=O)(=O)c2cc3c4c(c2)CCN4C(=O)CC3)CC1,i,?,i,i,i,i
CCOC(=O)c1cc(C#N)c(C)nc1N(CC)CC,i,i,i,i,i,i
CC(C)(C)S(=O)N1Cc2cc(C(=O)NCc3ccc4c(c3)OCO4)nc(-c3cccc(-c4cc5ccccc5o4)c3)c2[C@@H]1CCO (stereo partly drawn),?,nt,i,?,?,23µM
C[C@H]1CN([C@@H](C)CO)C(=O)c2cc(C#CC3(O)CCCC3)cnc2O[C@H]1CN(C)C(=O)C1CC1,i,nt,i,i,i,i
Cc1nc(C)c(C(=O)N2CCCC(C(=O)c3ccc(Cl)cc3C)C2)s1 (stereo not drawn),?,i,i,18.4µM,i,i
O=C(C1CCN(S(=O)(=O)c2cccc3nsnc23)CC1)N1CCc2ccccc2C1,?,?,-62.9,?,i,i
CCC(=O)N1c2ccccc2CC1C(=O)NCCc1ccc(Cl)cc1 (stereo not drawn),i,nt,nt,i,nt,nt
O=S(=O)(Cc1ccccc1)N1CCN(c2nc(-c3cccs3)nc3ccccc23)CC1,13µM,nt,nt,?,i,i
O=C(NCC1COCCO1)c1ccc2nc(Cc3cccc(Cl)c3)oc2c1 (stereo not drawn),i,i,i,i,i,i
COc1cccc(Cn2c(=O)c(-c3cn(C)c4ccccc34)nc3cncnc32)c1,i,nt,nt,i,nt,nt
Cc1nn(-c2ccccn2)c2c1C(c1c(F)cccc1Cl)C1=C(N2)c2ccccc2C1=O (stereo not drawn),nt,14.6µM,nt,nt,nt,nt
COc1cccc2[nH]c3c(=O)[nH]cnc3c12,i,i,i,i,i,i
CC(C)N(C)C1CCN(S(=O)(=O)c2ccc3[nH]c(=O)ccc3c2)CC1,i,nt,nt,i,nt,nt
Cc1nc(OCC(=O)c2ccc(Cl)cc2)c(C#N)c2c1COC(C)(C)C2,?,?,i,?,i,i
Cc1ccc(S(=O)(=O)N2CCN(Cc3ccccc3C(F)(F)F)CC2)cc1,i,i,i,i,i[9.24 µM],i
COc1ccc2cc3c(N)nn(C(=O)c4ccc(F)cc4Cl)c3nc2c1,8.2µM,nt,nt,9.2µM,nt,nt
Cc1ccc(C)c(NS(=O)(=O)c2ccc3c(c2)NC(=O)CO3)c1,i,i,i,?,i,i

# Source: PubChem
